Active and inactive are the calls of the source. Rule for the calls: active = hit-call score of the fitted dose curve at least 0.9, where 1 is the maximum; inactive = score below 0.9.
read-out: catalase (CAT), CAT (gene 847); test: LTEA_HepaRG_CAT: Life Technologies and Expression Analysis (LTEA) Assay for catalase (CAT) using HepaRG (AID 2283452); conditions: mRNA level, 48 h; actives raise or lower the signal;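 for AC50: TaqMan qRT-PCR signal normalized to ACTB GAPDH and POLR2A housekeeping genes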
Experimental: LTEA_HepaRG is a cell based, multiplexed-readout assay that uses HepaRG, a human liver cell line, with measurements taken at 48 hours after chemical dosing on a 96-well plate.LTEA_HepaRG_CAT is one of 102 assay component(s) measured in the LTEA HepaRG cell culture assay. It is a marker of Oxidative Stress.Data from the assay component LTEA_HepaRG_CAT was analyzed into 1 endpoint. This assay endpoint, LTEA_HepaRG_CAT, was analyzed with bidirectional fitting relative to DMSO as the negative control and baseline of activity. Using a type of inducible reporter, measures of mRNA induction for gain or loss-of-signal activity can be used to understand regulation of transcription factor activity. To generalize the intended target to other relatable targets, this assay endpoint is annotated to the catalase intended target family, where the subfamily is oxidative stress.
A total of 1060 chemcials from the ToxCast library were tested in eight-point concentration-response experiments. Cell culture and cytotoxicity assays were conducted at Thermo Fisher Scientific's Custom Services facility (Madison, WI). A single lot of human HepaRG cells (Thermo Fisher Scientific, Frederick, MD) was used for the cell culture experiments. 96-well format collagen type I coated plates of human HepaRG cells were prepared using established methods. Briefly, cryopreserved HepaRG cells were thawed, plated at a density of approximately 100,000 cells/well in HepaRG Thaw, Plate, and General Purpose media (HPRG770, Thermo Fisher Scientific), and incubated for 48 hours. 0.5% DMSO was selected as vehicle control to balance the requisite need of DMSO in HepaRG cultures to maintain differentiation (for example, baseline metabolism, proportions of hepatocytes vs. cholangiocytes), while enabling further hepatic receptor pathway activation (for example, PXR and CAR) in response to chemical exposure. 48 hours after plating, the culture medium was replaced with HepaRG Serum-Free Incudtion Media. Cells were exposed to each test chemical in duplicate and maintained in CO2 incubators for another 48 hours. Chemical plates were thawed to room temperature and 200x concentrations of treatment groups were prepared. 8-point conentration-reponse curves were made with the highest exposure at 100 uM, followed by half-log dilutions, all in 0.5% DMSO. Each test plate contained variouse controls, induction positive controls (1mM phenobarbital), cytotoxicity positive controls ([…] aflatoxin B1), vehicle controls (0.5% DMSO), and total lysis controls (0.5% DMSO). Cell morphology images were taken using an Essen IncuCyte FLR automated microscope, with six 96-well plates imaged in about 24 minutes. Images were captured and exported and JPEG files. Spent culture media was transfered to black-well plates for the LDH assay, and remaining media was sorted at -80 C for later use. Cells were treated with RLT buffer and frozen until shipped for gene expression analysis. Total RNA was isolated from the cell suspension in 75 uL of Buffer RLT (Qiagen, Germantown, MD 20874) by Quintiles/Expression Analysis (Durham, NC) using a custom isolation procedure. Total RNA from each plate well was transferred to a preamplification plate. Fluidigm's 96.96 Dynamic ArrayTM (Fluidigm, Amsterdam, the Netherlands) technology was used for gene expression analyses by quantitative reverse transcription polymerase chain reaction (qRT-PCR, performed by Quintiles/Expression Analysis, Durham, NC)89. Standard TaqManTM Assays (Applied Biosystems/ThermoFisher Scientific, Foster City, CA) were used to assess the expression of 93 genes selected based on their selectivity and sensitivity to important hepatic receptors known to be modulated by environmental chemicals; importance in human hepatocyte functionality; and hepatotoxicity. […]

Row | SMILES | outcome | AC50
1 | CC(C)O.CC(C)O.OCCN(CCO)CCO.OCCN(CCO)CCO.[Ti] | inactive | –
2 | CCCCCCCCCCCCc1cccc(S(=O)(=O)O)c1 | inactive | –
3 | OCCN(CCO)CCO | inactive | –
4 | Clc1cccc(Cl)c1Cl | inactive | –
5 | O=C(N[C@H]1CN2CCC1CC2)c1ccc2c(c1)OCCO2 | inactive | –
6 | Oc1c(Cl)cc(Cl)cc1Cl | inactive | –
7 | CC(C)(C)c1ccccc1O | inactive | –
8 | O=C(O)C1(c2ccc3c(c2)OC[C@H](Cc2ccc(-c4ccccc4)cc2)[C@H]3O)CCCC1 | – | 82 µM (active)
9 | Clc1cccc(Cl)c1 | inactive | –
10 | Oc1cc(Cl)c(Cl)cc1Cl | inactive | –
11 | N#Cc1cccnc1 | inactive | –
12 | Cc1cc(C)cc(C)c1 | inactive | –
13 | COc1ccccc1N | inactive | –
14 | CN(C)C(=S)S | inactive | –
